BAZ2B block – blocks human BAZ2B | Q9UIF8 | AlphaScreen BAZ2B-H3K14Ac peptide displacement | Potency, µM (highest dose often 114 µM), inactives show at the top dose activity change, negative = inhibition, actives largely listed as inhibitors | 360,000 tested, 4.4% active | AID 504333; further: potency means the concentration at half of the fitted maximal effect; on the % scale 0 is the no-effect control and ±100 the full control effect; nearly all actives have a fitted effect of over 60% in size
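Inhibition is scored as reduced AlphaScreen emission. The BAZ2B/b-H3(5-23)K14Ac complex (50 nM each) in PBS pH 7.4, 0.01% Tween-20 meets compound (up to 110 uM) for 30 min at RT before bead addition.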
CtBP-E1A inh – blocks the CtBP interaction with E1A. AlphaScreen GST-E1A/His-CtBP binding, 1536-well; hits give low values. activity change, % (test concentration not listed). 340,000 tested, 0.49% active. AID 651724; in the data active means activity change below about -65%; inconclusive means mostly about -30% to -63%; further: on the % scale 0 is the no-effect control and ±100 the full control effect
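GST-E1A and His-tagged CtBP (125 nM each as 5X stock) were preincubated with pin-transferred compound for 2 h at 37 °C in the dark, then glutathione donor and nickel acceptor beads were added for 1 h before AlphaScreen reading.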
G9a block – blocks human histone lysine methyltransferase G9a. 350,000 tested, 8.8% active. Potency, µM (series often up to 102 µM), for inactives: at the top dose activity, negative = inhibition, actives largely listed as inhibitors. Q96KQ7. G9a H3K9 monomethylation, AlphaScreen, 2 h; further: potency means the concentration at half of the fitted maximal effect; on the % scale 0 is the no-effect control and ±100 the full control effect; nearly all actives have a fitted effect of over 75% in size
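Using a bead-based AlphaScreen, monomethylated H3K9 product from 2 h room-temperature reactions (G9a 20 nM, peptide 500 nM, SAM 20 uM) was detected with 0.5 ug/mL rabbit anti-H3K9me1 antibody.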
JMJD2A Tudor inh – blocks the human JMJD2A Tudor domain; AlphaScreen JMJD2A-Tudor / H3K4me3 peptide binding; O75164; Potency, µM (top dose mostly 114 µM), inactives show at the highest dose activity change, negative = inhibition, usual class: inhibitors; 390,000 tested, 4.4% active; further: potency means the concentration at half of the fitted maximal effect; on the % scale 0 is the no-effect control and ±100 the full control effect; nearly all actives have a fitted effect of over 50% in size
HP1b chromo inh – blocks HP1-beta chromodomain binding to methylated histone tails | P83916 | AlphaScreen HP1-beta / biotin-H3K9me3 peptide binding | Potency, µM (doses to about 114 µM), inactives show top-dose activity change, negative = inhibition, usual class: inhibitors | 390,000 tested, 0.56% active | AID 540317; further: potency means the concentration at half of the fitted maximal effect; nearly all actives have a fitted effect of over 70% in size
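Compound inhibition of the preformed complex between 50 nM HP1-beta and 50 nM biotinylated H3K9me3 peptide was read by AlphaScreen. Buffer was PBS pH 7.4 with 0.01% Tween-20. Incubations ran 30 min at room temperature, with 10 ug/mL donor/acceptor beads.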
Six1-Eya2 inh – inhibitors of human Six1/Eya2 interaction | activity change, % (no concentration beside the values) | 360,000 tested, 0.56% active | AlphaScreen GST-Six1/His-Eya2 binding, biochemical; hits give low values; in the data active means activity change below about -65%; inconclusive means mostly about -30% to -63%; further: on the % scale 0 is the no-effect control and ±100 the full control effect
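AlphaScreen luminescence read after one hour at 37 °C in darkness. Pin-transferred compounds met GST-Six1 and His-Eya2 protein (5X stock 250 nM/500 nM) plus glutathione donor and Ni-chelate acceptor beads (5X, 50 ug/mL).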
An asterisk follows results filed as active; [ ] = dose if it differs, or a comment. Only some compounds are listed: those with a hit (about 10% of all), similar ones and a draw of the others. Unless noted, the call rests on the fitted dose curve; in most records, active means well fitted inhibition curve with a large enough effect; inconclusive means small, poorly fitted or top-dose-only effect; inactive means no such curve, though single readings can be large or run the other way.

For CN(CCC#N)C(=O)COC(=O)c1c2c(nc3ccccc13)/C(=C/c1ccco1)CC2 the results were BAZ2B block 45µM*, CtBP-E1A inh -13, G9a block 22µM*, JMJD2A Tudor inh 89µM*, HP1b chromo inh inconclusive and Six1-Eya2 inh inconclusive.
Screening CSc1ccccc1C(=O)Nc1cccc(C)c1 returned BAZ2B block 3%, CtBP-E1A inh 3, G9a block 45µM*, JMJD2A Tudor inh -7%, HP1b chromo inh 37% and Six1-Eya2 inh 2.
Screening COc1ccccc1-c1cc(N)n[nH]1 returned BAZ2B block -10%, CtBP-E1A inh -3, G9a block 12%, JMJD2A Tudor inh -20%[11.4 µM], HP1b chromo inh -29% and Six1-Eya2 inh 5.
For CCCN1CCN(CCCNC(=O)Cn2c(-c3cccs3)cc3ccccc32)CC1 the results were BAZ2B block -13%, G9a block -12%[59 µM], JMJD2A Tudor inh -25% and HP1b chromo inh 6%.
Screening CCOC(=O)C1=C(C)N=c2s/c(=C\c3ccc(OC(C)=O)c(OCC)c3)c(=O)n2C1/C=C/c1ccccc1 (stereo not drawn) returned BAZ2B block 2%, CtBP-E1A inh -12, G9a block -1%[59 µM], JMJD2A Tudor inh 45µM*, HP1b chromo inh 3% and Six1-Eya2 inh -3.
For Cc1cccc(C)c1N(CC(=O)Nc1cc(Cl)ccc1Oc1ccccc1)S(C)(=O)=O the results were BAZ2B block 11%, CtBP-E1A inh 4, G9a block 13µM*, JMJD2A Tudor inh -12%, HP1b chromo inh 28% and Six1-Eya2 inh -7.
For CN(C(=O)c1cc2nc(-c3ccco3)cc(C(F)(F)F)n2n1)C1CCCCC1 the results were BAZ2B block 13%, CtBP-E1A inh 6, G9a block 56µM*, JMJD2A Tudor inh 6%, HP1b chromo inh 16% and Six1-Eya2 inh 4.
COC(=O)\C(C(C)=O)=C(/C=C/C=C/N(C)C)N(C)C was read as BAZ2B block 35µM*, CtBP-E1A inh 6, G9a block inconclusive, JMJD2A Tudor inh inconclusive, HP1b chromo inh -5% and Six1-Eya2 inh -10.
For CCOC(=O)N1CCN(C(=O)C2CCN(C(=O)c3ccccc3C)CC2)CC1 the results were CtBP-E1A inh -11, JMJD2A Tudor inh 7.1µM*, HP1b chromo inh 7.9µM* and Six1-Eya2 inh -29.
`CCCCOc1ccc(C(=O)Nc2cc(-c3cn4cccnc4n3)ccc2OC)cc1` gave BAZ2B block -2%, G9a block 12%[59 µM], JMJD2A Tudor inh -11% and HP1b chromo inh 17%[57 µM].
Screening COc1ccc(C2C(C(C)=O)=C(O)C(=O)N2CCCn2ccnc2)cc1 (stereo not drawn) returned BAZ2B block inconclusive, CtBP-E1A inh 6, G9a block -1%[0.0925 µM], JMJD2A Tudor inh 89µM*, HP1b chromo inh 14% and Six1-Eya2 inh 1.
Screening CCc1ccccc1NC(=O)CC(c1ccc(F)cc1)N1Cc2ccccc2C1=O (stereo not drawn) returned BAZ2B block -12%, G9a block 0%[59 µM], JMJD2A Tudor inh -15% and HP1b chromo inh 45%.
`COc1ccc(CCNc2nc(-c3ccc(OC)c(OC)c3)cc(C(F)(F)F)n2)cc1OC` gave BAZ2B block 1%, G9a block 5%[59 µM], JMJD2A Tudor inh -7% and HP1b chromo inh 66%.
`COc1cc(C(=O)NC(=S)Nc2ccccc2[N+](=O)[O-])cc(OC)c1OC` gave BAZ2B block inconclusive, G9a block inconclusive, JMJD2A Tudor inh 28µM*, HP1b chromo inh inconclusive and Six1-Eya2 inh -23.
Screening CCOc1cccc2cc(-c3nc(-c4ccc(Cl)cc4)c(C)s3)c(=O)oc12 returned BAZ2B block 1%, G9a block 1%[59 µM], JMJD2A Tudor inh -12% and HP1b chromo inh 26%.
Screening O=c1c2ccccc2c(-c2n[nH]c(=S)o2)nn1Cc1ccccc1 returned BAZ2B block -36%, G9a block 4µM*, JMJD2A Tudor inh inconclusive, HP1b chromo inh 56% and Six1-Eya2 inh -20.
